From PubChem
CBX7 inh – blocks human CBX7 binding to H3K27me3 peptide; O95931; AlphaScreen His6-CBX7 / biotin-H3K27me3 peptide binding; stronger effect = lower value; normalised signal (fraction of DMSO) (no concentration beside the values); 1.1% of 66,000 active; in the data active = normalised signal below about 0.5
Target sequence (O95931 whole entry, looked up): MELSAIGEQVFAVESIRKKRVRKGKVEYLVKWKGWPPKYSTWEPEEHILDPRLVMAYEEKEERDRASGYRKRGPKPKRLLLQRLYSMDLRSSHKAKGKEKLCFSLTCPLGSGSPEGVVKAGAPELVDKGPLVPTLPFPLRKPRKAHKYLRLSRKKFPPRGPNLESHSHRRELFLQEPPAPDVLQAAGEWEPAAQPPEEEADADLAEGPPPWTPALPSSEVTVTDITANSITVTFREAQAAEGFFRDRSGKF
Each line names hits and unclear results; the compound was inactive in the other large screens. The full list was thinned out, with hits kept by preference.

c1csc(-c2nc3cnccn3c2NC2CCCC2)c1	none
COc1ccc(-c2nc(-c3ccccc3)c(-c3ccccc3)[nH]2)cc1O	none
Cc1cc(C)c(NC(=O)CSc2nccn2-c2ccccc2)c(C)c1	none
Cc1nc2c(C(=O)NC3CCCC3)c[nH]n2c(=O)c1Cc1ccc(Cl)cc1	none
Cc1cccc2nc(-c3ccccn3)c(Nc3ccccc3)n12	CBX7 inh 0.00532
Cc1ccccc1OCCn1c(=N)n(CCO)c2ccccc21	none
O=C(CCCN1C(=O)c2cccnc2C1=O)Nc1ccccc1F	none
COc1ccc(OC)c(NS(=O)(=O)c2ccc(OC)c3ncccc23)c1	none
COc1cccc(-c2nn(C)c3sc(C(=O)NC4CCN(Cc5ccccc5)CC4)cc23)c1	none
Cc1oc(-c2ccc(Cl)cc2)nc1CSCC(=O)NC1CC1	none
Cc1ccc(NC(=O)c2cc(-c3ccc(Br)cc3)on2)cc1	none
COc1ccc(NC(=O)c2cc(S(=O)(=O)N3CCC(C)CC3)ccc2F)cc1	none
CCCCC(=O)Nc1cccc(-c2csc(-c3ccccc3)n2)c1	none
COc1ccc(-c2cc3nc(C)c(CCC(=O)Nc4cccc(C)c4C)c(C)n3n2)c(OC)c1	none
Cc1ccc(Nc2c(-c3ccc(Cl)cc3)nc3ccc(C)cn23)cc1	none
COC(=O)c1c[nH]n2c(=O)c(Cc3ccc(F)cc3Cl)c(C)nc12	none
Cc1cc(Cl)ccc1OCCCC(=O)N1c2ccc(F)cc2CCC1C (stereo unspecified)	none
CCOc1ccc(CCNC(=O)Cn2nc(-c3ccccc3)ccc2=O)cc1OCC	none
CN(C1CCCCC1)S(=O)(=O)c1ccc(C(=O)Nc2nnc(-c3cccs3)o2)cc1	none
COc1cccc(-n2ccnc2SCC(=O)Nc2cc(OC)ccc2OC)c1	none
CCN(c1ccccc1)S(=O)(=O)c1ccc(C(=O)Nc2nnc(COC)o2)cc1	none
CCC(=O)Nc1nc(C)c(-c2csc(Nc3ccccn3)n2)s1	none
COC(=O)c1c[nH]n2c(=O)c(Cc3cccc(Cl)c3)c(C)nc12	none
COc1ccc(-c2nc(-c3ccccc3)[nH]c2S(=O)(=O)CC(=O)Nc2ccc(F)cc2)cc1	none
Cc1nc2c(C(=O)O)cnn2c(C)c1Cc1ccc(Cl)cc1	none
CCOC(=O)N1CCc2c(sc(NCc3cccnc3)c2C(=O)Nc2cc(OC)ccc2OC)C1	none
COc1ccccc1Nc1nc(C)nc2sc(C)c(C)c12	none
CCOC(=O)c1cnc2c(C)cccc2c1Nc1ccc(F)cc1	none
COc1ccc(-n2ccnc2SCC(=O)Nc2ccccc2OC)cc1	none
O=C(Nc1nnc(Cc2ccccc2F)s1)c1ccc(Cl)cc1Cl	none
CCc1ccc(-c2nc(CSCC(=O)NC3CCCCCC3)c(C)o2)cc1	CBX7 inh 0.395
Cc1cccc2nc(-c3ccccn3)c(Nc3ccc(F)cc3)n12	CBX7 inh 0.059
CCN(CC)S(=O)(=O)c1ccc2c(c1)N(CC(=O)N1CCN(c3ncccn3)CC1)C(=O)CO2	none
Cc1ccc(Nc2c(-c3ccccn3)nc3cccc(C)n23)cc1	CBX7 inh 0.00144
Cc1c(C(=O)O)cnc2cc(-c3ccccc3)nn12	none
Cc1ccn2c(-c3csc(Nc4ccccc4Cl)n3)c(C)nc2c1	none
COc1cccc(CNS(=O)(=O)c2ccc3[nH]cc(C(=O)O)c(=O)c3c2)c1	none
COc1ccc(-n2ccnc2SCC(=O)Nc2ccc(Cl)cc2)cc1	none
O=C1CC(N2CCN(Cc3ccc4c(c3)OCO4)CC2)C(=O)N1CC(c1ccccc1)c1ccccc1 (stereo unspecified)	none
CCc1cccc(C)c1NC(=O)CCCN1C(=O)c2cccnc2C1=O	none
Cc1cc(N2CCCCC2)nc2ccc(NC(=O)CCC(=O)N3CCCC3)cc12	none
COc1ccc(-c2csc(Nc3ccccc3OC)n2)cc1Br	none
O=C1CCc2cc(S(=O)(=O)NC(Cc3ccccc3)C(=O)NCC3COc4ccccc4O3)ccc2N1 (stereo unspecified)	none
COc1ccc(OCc2nc(C#N)c(N3CCCCCC3)o2)cc1	none
Cc1ccn2c(Nc3ccccc3)c(-c3ccccn3)nc2c1	CBX7 inh 0.06
CCCN1Cc2cccc(C(=O)NCc3ccccc3Cl)c2C1=O	none
O=C(CSc1nnc(COc2ccc3c(c2)CCCC3)o1)Nc1ccc(Cl)cc1	none
COc1ccccc1NC(CNS(=O)(=O)c1ccccc1)c1ccccc1 (stereo unspecified)	CBX7 inh 0.47
Cc1cc2cc(-c3ccccc3)cn2c(N2CCOCC2)c1C#N	none
CCCCN(C)S(=O)(=O)c1ccc(C(=O)Nc2nnc(-c3cccs3)o2)cc1	none
COc1ccc(Nc2ncc(C(=O)Nc3cc(C)c(Cl)cc3OC)c3ccccc23)cc1	none
COc1ccc(-c2nc3cc(C)ccn3c2Nc2ccccc2C)cc1	none
Cc1cccc(OCC(=O)Nc2c(C(=O)c3ccc(Cl)cc3)oc3ccccc23)c1	none
Cc1ccc(OCc2nc(C#N)c(NCc3ccc(F)cc3)o2)cc1	none
CC(C)CN(CC(C)C)S(=O)(=O)c1ccc(C(=O)Nc2nnc(-c3cccs3)o2)cc1	none
CN(C1CCCCC1)S(=O)(=O)c1ccc(C(=O)Nc2nnc(C3CC3)o2)cc1	CBX7 inh 0.028
COc1ccc(CNc2nc(SCC(=O)Nc3cc(C)[nH]n3)nc3ccccc23)cc1	CBX7 inh 0.37
O=C(Nc1nnc(-c2cccs2)o1)c1ccc(S(=O)(=O)N2CCCC2)cc1	CBX7 inh 0.13
Cc1cc2ncn(CC(O)COC3CCCCC3)c2cc1C (stereo unspecified)	CBX7 inh 0.0441
O=C(Nc1cccc(C(F)(F)F)c1)c1cnc2ccccc2n1	none
Cc1cccc(NC(=O)C2(S(=O)(=O)c3ccc(Cl)cc3)CC2)c1C	none
CCOc1ccc(C(=O)Nc2cc(-c3nc4cc(C)ccc4o3)ccc2C)cc1	none
c1ccc(-c2nnc(-c3ccccn3)nc2-c2ccccc2)cc1	CBX7 inh 0.05
O=C(NCc1ccc(Cl)cc1)c1ccc(NC2=NC3CS(=O)(=O)CC3S2)cc1 (stereo unspecified)	none
Cc1cc(C)c(C#N)c(SCC(=O)Nc2nsc(-c3ccccc3)n2)n1	none
COc1cccc(CNC(=O)CCn2nc(-c3ccc(C)cc3)ccc2=O)c1	none
Cc1nc2sccn2c1-c1csc(Nc2ccccc2)n1	none
Fc1ccc(Nc2c(-c3ccccn3)nc3ccc(Br)cn23)cc1	none
CC(C(=O)NCc1ccccc1Cl)n1ncc2ccccc21 (stereo unspecified)	none
CCCCN1CCCc2cc(CN(CCCN3CCOCC3)C(=O)Nc3ccc(CC)cc3)ccc21	CBX7 inh 0.233
CC1CCCC(C)N1CCNC(=O)c1cc(=O)[nH]c2ccc(S(=O)(=O)N3CCCCC3C)cc12 (stereo unspecified)	none
COc1ccc(CNc2ccc3c(c2)nc(C)n3Cc2ccccc2)cc1	CBX7 inh 0.35
O=C(CN1C(=O)CSc2ccccc21)NCCN1CCOCC1	CBX7 inh 0.48
O=S(=O)(Cc1cccc(Br)c1)c1nc2ncccc2[nH]1	none
COc1ccc(C2NC(C(=O)O)Cc3[nH]cnc32)cc1CSc1nc2ccccc2[nH]1 (stereo unspecified)	CBX7 inh 0.5
CCc1ccccc1Nc1cc(C(=O)O)c2ccccc2n1	none
Cc1ccc(NC(=O)CSc2nccn2-c2ccc(F)cc2)cc1Cl	none
CC(C)(C)c1ccc2c(c1)N(CC(=O)NCCN1CCN(Cc3ccccc3)CC1)C(=O)CO2	none
CCc1ccc(NC(=O)N(CCC(C)C)C2CCN(C(C)C)CC2)cc1	none
COc1ccc(N2CCN(c3oc(COc4ccccc4OC)nc3C#N)CC2)cc1	none
Oc1ccccc1-c1nc2sccn2c1Nc1ccc2c(c1)OCCO2	none
CCOC(=O)c1cc(-c2ccc(OC)cc2)n(CCC(=O)NC2CCCCCCC2)c1C	none
